Shown are actives, neighbours in structure and some others; about 2.2% of the full set was active somewhere.
NTR1 ag: activates human neurotensin receptor 1 | P30989 | NTR1-U2OS beta-arrestin-GFP spot imaging, agonist mode | 330,000 compounds, 0.17% hits | activation, % at 20 µM;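 active means activation at or above 40% of the spot to cytoplasm intensity ratio, with at least 20 cells analyzed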;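 further: 0% = DMSO without peptide and 100% = 100 nM NTR1 peptide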
M1 ag parental: nonselective activator or artifact in parental CHO-K1 cells; Fluo-8 calcium fluorescence; scaled to maximal ATP response, vehicle zero; activation, % at 3 µM; 360,000 compounds, 0.48% hits; AID 602248; in the data active means activation above about 15%;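 further: untransfected CHO-K1 host cells lacking M1 receptor as counterscreen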
CHO-K1 Ca PAM: nonselective activator or artifact in parental CHO-K1 calcium assay; ATP EC20, Fluo-8 calcium fluorescence; 0% at ATP EC20, 100% at ATP max; 360,000 compounds, 0.02% hits; activation, % at 3 µM;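 active means activation above the run cutoff, the mean activation of all test compounds plus 3 SD, cut at about 40% in these data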;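 further: peak over basal fluorescence ratio in a 140 s read after ATP addition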
TMEM16A inh: mouse TMEM16A channel inhibition, primary screen; 310,000 compounds, 1.2% hits; HEK293 TMEM16A/YFP iodide influx fluorescence, ionomycin; AID 588511; normalized B-score (activity score, 25-100; higher = stronger inhibition) at 10 µM;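 active means ratio plate-corrected score three or more library SD toward inhibition, starting fluorescence score within five deviations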;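 further: score derived from kinetic fluorescence span divided by baseline fluorescence per well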
CHO-K1 Ca antag: counter-screen for M1 antagonists: effect in parental CHO-K1 cells | ATP-induced calcium, Fluo-8 fluorescence | inhibition, % at 3 µM | 360,000 compounds, 0.6% hits | AID 602250;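 active means inhibition above a per-plate cutoff, the plate's mean sample inhibition plus 3 SD, cut at about 24% in these data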;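 further: 0% = DMSO plus EC80 ATP and 100% = DMSO alone without ATP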
ANO1 activ: activates or potentiates the mouse TMEM16A chloride channel; Q8BHY3; HEK293 TMEM16A/YFP-H148Q/I152L, iodide quench fluorescence; hits give low values; B-score at 10 µM; 340,000 compounds, 0.3% hits;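 active means fluorescence-ratio B-score plate-corrected deviation score at least 3 library SD below zero, with starting fluorescence score within 5 deviations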;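 further: channel opened by trigger with iodide after compound preincubation; score built on the fluorescence ratio of max minus min over baseline; more negative score means more quench and so TMEM16A activation or potentiation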
Numbers without * were called inactive; i = inactive; . = not tested or not shown.

SMILES | NTR1 ag | M1 ag parental | CHO-K1 Ca PAM | TMEM16A inh | CHO-K1 Ca antag | ANO1 activ
COc1cc(/C=C/c2nc3ccccc3c(=O)n2-c2cccc(O)c2)ccc1O | 10 | 7 | 6 | i | 3 | -5.2*
COC1C(OC(=O)c2ccc(C)[nH]2)C(O)C(Oc2ccc3c(O)c(NC(=O)c4ccc(O)c(CC=C(C)C)c4)c(=O)oc3c2Cl)OC1(C)C (stereo not drawn) | 7 | -1 | -4 | 100* | 12 | i
CCC(=NCc1ccco1)c1c(O)n(-c2ccccc2)c(=O)[nH]c1=O | 1 | -1 | 7 | i | 29* | i
Cc1cccc(C)c1NC(=O)c1cccn(Cc2ccc3c(c2)OC(F)(F)O3)c1=O | 22 | 2 | 20 | 25* | -4 | i
COc1ccc(-n2nnnc2C(c2cccc3ccccc23)N2CCC3(CC2)C(=O)NCN3c2ccccc2)cc1 (stereo not drawn) | . | 0 | -7 | . | -3 | .
O=C1NC(=O)N(c2ccc3c(c2)OCO3)C(=O)/C1=C\c1ccc(N2CCCCC2)o1 | 0 | 3 | -9 | i | 25* | i
COC(=O)C1=C(C(=O)OC)C2OC1c1cc3ccccc3cc12 | . | 4 | -10 | . | 23 | -4.9*
NCCc1ccc(OCc2ccccc2)c(OCc2ccccc2)c1 | 17 | 16* | 7 | . | 5 | i
Cc1cc(Br)cn2c(CC(=O)N3CCCCC3)c(-c3ccc(F)cc3)nc12 | . | 1 | 0 | . | 3 | .
CC1(C)CN=C(Nc2ccc(F)c(F)c2)S1 | 1 | 23* | 21 | i | -12 | i
Cn1c(O)c(/C=C/C=Nc2ccccc2)c(=O)n(C)c1=S | 0 | 28* | 7 | i | 14 | i
CCOC(=O)[C@]12Cc3cc(Cl)ccc3[C@H]1N(CC(=O)OC)C(=O)c1ccccc12 | . | 9 | 19 | . | 4 | .
Cc1ccc(NC2=NCCCS2)cc1Cl | 0 | 3 | 2 | i | -15 | i
COc1ccc(CCN)cc1OC | 0 | 0 | -6 | i | 4 | i
COC(=O)[C@@H]1[C@@H](C(=O)OC)C2(c3ccccc3-c3ccccc32)N(c2ccc(Cl)cc2)N1C#N | 35 | 0 | 5 | i | 26* | i
O=c1c(C=NCc2cccs2)c(O)n(C2CCCCC2)c(=O)n1C1CCCCC1 | 30 | 1 | 21 | i | -4 | i
COc1cc(CNCCc2c[nH]c3ccccc23)cc(OC)c1 | 1 | 2 | -1 | i | 25* | i
Cn1nnc(CC[N+](C)(C)C)n1 | -1 | 15* | -1 | i | 11 | i
CC1(C)CC(=O)CC(C)(C)N1O | . | 2 | 9 | . | 1 | .
Cc1cc(C)c(C)c(C(O)(C(=O)O)c2ccccc2)c1 (stereo not drawn) | . | 1 | 23 | . | -6 | .
O=C(NCC1=C(c2ccc3ccccc3c2)C[C@@H]2CC[C@H]1N2Cc1ccco1)c1ccc([N+](=O)[O-])cc1 | . | 2 | 17 | . | -6 | .
CN1/C(=C\C=C2C(=O)NC(=S)NC2=O)C(C)(C)c2ccccc21 | -3 | 54* | -9 | . | 22 | i
CC(=O)OCC12CC(OC(=O)CC(C)C)C(C)=CC1OC1C(O)C(OC(C)=O)C2(C)C12CO2 (stereo not drawn) | . | 0 | -2 | . | -6 | i
Cc1cccc(CNCCc2c[nH]c3ccccc23)c1 | 2 | 23* | 20 | i | -6 | i
CC1(C)C(=O)CCC2C1=CCC1C2CCC2(C)C(O)CCC12 (stereo not drawn) | . | 6 | 7 | . | -5 | i
O=C1NC(=S)SC1=Cc1ccc(N(CCCl)CCCl)cc1 | . | 2 | 2 | . | 15 | i
CCN(CC)P(=O)(c1n(CC)cc[n+]1CC)N(CC)CC | -1 | -1 | -16 | i | 32* | i
CCOC(=O)c1cc2cc(OC)ccc2n1C1CCN(Cc2ccccc2)CC1 | . | 0 | 22 | . | -27 | .
O=[N+]([O-])c1ccc(N2CCCCCC2)c2nonc12 | -2 | 162* | -20 | i | 53* | i
CC(C)(C)n1nnnc1C(c1ccnc2ccccc12)N1CCC2(CC1)C(=O)NCN2c1ccccc1 (stereo not drawn) | . | 2 | 16 | . | -3 | .

Assay outcomes from PubChem.
